We go through six compounds from PubChem BioAssay (Tox21).

Test [1] has as its target Aryl hydrocarbon receptor (Homo sapiens) (UniProt P35869). Description: qHTS assay to identify small molecule that activate the aryl hydrocarbon receptor (AhR) signaling pathway (AID 743085).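 Also: HG2L7.5c1 human HepG2 liver cells with stably integrated DRE-driven firefly reporter; series mostly up to about 70 µM; nearly all actives have a fitted effect of over 15% in size.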 In short, it runs like this:
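HepG2 cells (HG2L7.5c1) stably carrying a firefly luciferase reporter driven by 20 dioxin responsive elements were exposed to compound for 24 h at 37C after a 5 h settling period; luminescence rise (ONE-Glo) indicated activation.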
Background: In qHTS, concentration-response curves come from the screen itself.

A short description of test [2]: qHTS assay to identify small molecule antagonists of the peroxisome proliferator-activated receptor gamma (PPARg) signaling pathway - cell viability counter screen (AID 743194). Also: nearly all actives have a fitted effect of over 55% in size. Also: potency is read from the fitted curve at half-maximal effect. In short, it runs like this:
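Viability was measured as CellTiter-Glo luminescence in GeneBLAzer PPARg UAS-bla HEK293H cells. These cells had been exposed 17 h at 37 C to compounds together with rosiglitazone at 50 nM final, with the beta-lactamase readout taken in the same wells.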

A short description of test [3]: qHTS assay for small molecule agonists of the antioxidant response element (ARE) signaling pathway - cell viability counter screen (AID 743203; calls by dose curve; also: nearly all actives have a fitted effect of over 55% in size; also: potency is read from the fitted curve at half-maximal effect). A digest of the protocol:
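Cells (ARE-bla HepG2, 2,000/well) receive DMSO-dissolved compounds after a 5 hrs rest. Plates incubate 16 hrs at 37C/5% CO2. CellTiter-Glo luminescence is then recorded after 30 min at room temperature.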

Test [4] is described as follows: qHTS assay for small molecule activators of the heat shock response signaling pathway - cell viability counter screen (AID 743209). Also: nearly all actives have a fitted effect of over 50% in size. Also: potency is read from the fitted curve at half-maximal effect. A digest of the protocol: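 Quantitative HTS format, Tox21 10K library. HeLa cells carrying an HSE-driven beta-lactamase reporter were treated 5 h at 37 C, then assessed for viability by CellTiter-Glo luminescence.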
Test [5] can be described thus: qHTS assay for small molecule activators of the heat shock response signaling pathway (AID 743210; active = well fitted activation curve with a large enough effect in the signal ratio in the repeat runs, with a control signal flat, not every such curve was filed as active; the % refers to the signal ratio; also: series mostly up to about 63 µM). In short, it runs like this: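 In HSE-bla HeLa cells, 5 h compound incubation (37 C) precedes addition of LiveBLAzer B/G substrate; after 2.5 h at room temperature, fluorescence intensity indicates reporter induction.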
A short description of test [6]: qHTS assay to identify small molecule agonists of the peroxisome proliferator-activated receptor delta (PPARd) signaling pathway - cell viability counter screen (AID 743211). Also: nearly all actives have a fitted effect of over 55% in size. Also: potency is read from the fitted curve at half-maximal effect. A digest of the protocol: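 PPARd-bla HEK293H cells (UAS-beta-lactamase reporter) were treated with compounds for 17 h at 37 C. Viability was then read in the same wells by CellTiter-Glo luminescence after 30 min at room temperature.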

A short description of test [7]: qHTS assay to identify small molecule antagonists of the peroxisome proliferator-activated receptor delta (PPARd) signaling pathway - cell viability counter screen (AID 743213). Also: nearly all actives have a fitted effect of over 50% in size. Also: potency is read from the fitted curve at half-maximal effect. A digest of the protocol:
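CellTiter-Glo was added to PPARd-bla HEK293H wells following 17 h compound treatment in the presence of 300 nM L165041. Luminescence was recorded after 30 min at room temperature.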

Test [8] can be described thus: qHTS assay to identify small molecule agonists of the farnesoid-X-receptor (FXR) signaling pathway - cell viability counter screen (AID 743218). Also: nearly all actives have a fitted effect of over 45% in size. Also: potency is read from the fitted curve at half-maximal effect. A digest of the protocol:
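In GeneBLAzer FXR-UAS-bla HEK 293T cells, compounds act for 16 h at 37 C. Cell viability is then scored in the reporter wells by CellTiter-Glo, 30 min at RT, luminescence.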

Test [9] has as its target Bile acid receptor (Homo sapiens) (UniProt Q96RI1). Put plainly: qHTS assay to identify small molecule agonists of the farnesoid-X-receptor (FXR) signaling pathway (AID 743220; active = well fitted activation curve with a large enough effect in the signal ratio in the repeat runs, not every such curve was filed as active; the % refers to the signal ratio). In short, it runs like this:
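Beta-lactamase reporter under UAS control in GeneBLAzer FXR HEK 293T cells (5000/well) measured with LiveBLAzer FRET substrate after 2 h at room temperature. Compound exposure lasted 16 h at 37C.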

Test [10] is described as follows: qHTS assay to identify small molecule antagonists of the farnesoid-X-receptor (FXR) signaling pathway - cell viability counter screen (AID 743221; active = well fitted cell-killing curve with a large enough effect in the repeat runs, not every such curve was filed as active; also: nearly all actives have a fitted effect of over 50% in size; also: potency is read from the fitted curve at half-maximal effect). A digest of the protocol:
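FXR-UAS-bla HEK 293T cells were treated with test compounds plus chenodeoxycholic acid (50 uM final) for 16 h at 37 C. Cell viability in the same wells was then read as CellTiter-Glo luminescence after 30 min at room temperature.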

The target of test [11] is Vitamin D3 receptor (Homo sapiens) (UniProt P11473). Description: qHTS assay to identify small molecule agonists of the vitamin D receptor (VDR) signaling pathway (AID 743222; calls by dose curve). In short, it runs like this: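 Agonist activity measured in VDR-bla reporter cells. Exposure 16 h, 37C, 5% CO2; detection by B/G FRET substrate, 2 h RT.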
Test [12] in a line: qHTS assay to identify small molecule agonists of the vitamin D receptor (VDR) signaling pathway - cell viability counter screen (AID 743224). Also: nearly all actives have a fitted effect of over 50% in size. Also: potency is read from the fitted curve at half-maximal effect. In short, it runs like this:
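VDR-bla cell line, quantitative HTS format; 16 h compound incubation (37C, 5% CO2); ATP-based CellTiter-Glo luminescence measured in the reporter assay wells.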

Test [13] can be described thus: qHTS assay to identify small molecule antagonists of the vitamin D receptor (VDR) signaling pathway - cell viability counter screen (AID 743225). Also: nearly all actives have a fitted effect of over 50% in size. Also: potency is read from the fitted curve at half-maximal effect. A digest of the protocol: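 VDR-bla HEK 293T cells, 4 h pre-incubation at 37C, then compound plus 1-alpha,25-dihydroxyvitamin D3 (3 nM final) for 16 h. After the beta-lactamase FRET read, CellTiter-Glo was added to the same wells; luminescence after 30 min at room temperature.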

Test [14] is described as follows: qHTS assay for small molecule agonists of the antioxidant response element (ARE) signaling pathway (AID 743202; active = well fitted activation curve with a large enough effect in the signal ratio in the repeat runs, not every such curve was filed as active; the % refers to the signal ratio). In short, it runs like this: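 An ARE-responsive beta-lactamase gene stably integrated in HepG2 cells serves as reporter. After 5 h plating and 16 h compound incubation at 37 C, fluorescence of the B/G FRET substrate was measured.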
Test [15] deals with Peroxisome proliferator-activated receptor delta (Homo sapiens) (UniProt Q03181). Description: qHTS assay to identify small molecule agonists of the peroxisome proliferator-activated receptor delta (PPARd) signaling pathway (AID 743212; calls by dose curve). In short, it runs like this: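 HEK293H UAS-bla reporter cells, human PPARd system; compounds delivered in DMSO after 5 h plating, then at 37 C. Beta-lactamase FRET read, 2 h RT substrate step.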

Test [16] addresses Vitamin D3 receptor (Homo sapiens) (UniProt P11473). Put plainly: qHTS assay to identify small molecule antagonists of the vitamin D receptor (VDR) signaling pathway (AID 743223; active = well fitted inhibition curve with a large enough effect in the signal ratio in the repeat runs, not every such curve was filed as active; the % refers to the signal ratio; also: potency is read from the fitted curve at half-maximal effect). A digest of the protocol: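 VDR-bla cells were plated, incubated 4 h at 37C, then given compound and 1alpha,25-dihydroxyvitamin D3 (3 nM final). After 16 h at 37C, LiveBLAzer B/G FRET substrate was added for 2 h at room temperature and fluorescence read.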

The target in test [17] is Peroxisome proliferator-activated receptor gamma (Homo sapiens) (UniProt P37231). Put plainly: qHTS assay to identify small molecule agonists of the peroxisome proliferator-activated receptor gamma (PPARg) signaling pathway (AID 743094; active = well fitted activation curve with a large enough effect in the signal ratio in the repeat runs, not every such curve was filed as active; the % refers to the signal ratio). A digest of the protocol:
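Stably transfected HEK293H cells (GeneBLAzer PPARg UAS-bla) were incubated with test substances for 17 h at 37C after a 5 h pre-incubation; beta-lactamase activity was then detected by FRET substrate fluorescence.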

Test [18] is described as follows: qHTS assay to identify small molecule that activate the aryl hydrocarbon receptor (AhR) signaling pathway - cell viability counter screen (AID 743086). Also: nearly all actives have a fitted effect of over 45% in size. Also: potency is read from the fitted curve at half-maximal effect. In short, it runs like this: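 Cytotoxicity counter screen: CellTiter-Fluor signal (30 min, 37 C) in 4000 HepG2 cells/well carrying the DRE-luciferase reporter, following 24 h compound exposure at 37 C.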
Test [19] deals with Peroxisome proliferator-activated receptor gamma (Homo sapiens) (UniProt P37231). Put plainly: qHTS assay to identify small molecule antagonists of the peroxisome proliferator-activated receptor gamma (PPARg) signaling pathway (AID 743191; calls by dose curve; also: potency is read from the fitted curve at half-maximal effect; nearly all actives have a fitted effect of over 30% in size). A digest of the protocol: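 Beta-lactamase reporter under UAS control in HEK293H PPARg-bla cells; compound treatment 17 h at 37C. Read-out: fluorescence intensity after 1 h room-temperature incubation with LiveBLAzer B/G FRET substrate.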

Test [20] has as its target Bile acid receptor (Homo sapiens) (UniProt Q96RI1). Put plainly: qHTS assay to identify small molecule antagonists of the farnesoid-X-receptor (FXR) signaling pathway (AID 743217; active = well fitted inhibition curve with a large enough effect in the signal ratio in the repeat runs, not every such curve was filed as active; the % refers to the signal ratio; also: potency is read from the fitted curve at half-maximal effect). In short, it runs like this:
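Beta-lactamase reporter under UAS control in HEK 293T cells; compound exposure 16 h at 37 °C in the presence of chenodeoxycholic acid (50 uM final); signal from B/G FRET substrate after 2 h at room temperature.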

Values joined by “and” are separate entries in the source; they are usually repeats but may differ in a detail not shown here. Equal entries are not always repeated. Inconclusive results are not listed. Some structures have more than one record in an assay (separate samples or runs), and their calls can disagree. Active and inactive are the calls of the source. Unless noted, calls follow the shape of the dose curve; as a rule, active = well fitted curve in the direction sought with a large enough effect in the repeat runs; inconclusive = weak or mixed curves; inactive = no such curve, though single readings can be large; an effect the other way counts as inactive or inconclusive.

Sequence of Peroxisome proliferator-activated receptor gamma (Homo sapiens) (P37231 whole entry, looked up): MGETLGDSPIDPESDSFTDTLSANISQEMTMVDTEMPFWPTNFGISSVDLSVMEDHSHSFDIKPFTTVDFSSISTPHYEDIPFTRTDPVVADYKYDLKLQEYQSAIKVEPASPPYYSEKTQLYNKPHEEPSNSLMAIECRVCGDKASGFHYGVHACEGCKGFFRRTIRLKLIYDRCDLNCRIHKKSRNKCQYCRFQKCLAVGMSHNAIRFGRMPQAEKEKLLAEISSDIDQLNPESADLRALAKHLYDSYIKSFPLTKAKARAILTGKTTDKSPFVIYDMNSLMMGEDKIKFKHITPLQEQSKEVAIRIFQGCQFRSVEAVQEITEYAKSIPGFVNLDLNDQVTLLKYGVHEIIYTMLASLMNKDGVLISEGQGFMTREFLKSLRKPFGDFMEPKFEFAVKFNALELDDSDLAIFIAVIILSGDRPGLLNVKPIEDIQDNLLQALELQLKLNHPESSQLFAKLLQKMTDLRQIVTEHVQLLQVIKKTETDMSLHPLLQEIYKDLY
Sequence of Aryl hydrocarbon receptor (Homo sapiens) (P35869 whole entry, looked up): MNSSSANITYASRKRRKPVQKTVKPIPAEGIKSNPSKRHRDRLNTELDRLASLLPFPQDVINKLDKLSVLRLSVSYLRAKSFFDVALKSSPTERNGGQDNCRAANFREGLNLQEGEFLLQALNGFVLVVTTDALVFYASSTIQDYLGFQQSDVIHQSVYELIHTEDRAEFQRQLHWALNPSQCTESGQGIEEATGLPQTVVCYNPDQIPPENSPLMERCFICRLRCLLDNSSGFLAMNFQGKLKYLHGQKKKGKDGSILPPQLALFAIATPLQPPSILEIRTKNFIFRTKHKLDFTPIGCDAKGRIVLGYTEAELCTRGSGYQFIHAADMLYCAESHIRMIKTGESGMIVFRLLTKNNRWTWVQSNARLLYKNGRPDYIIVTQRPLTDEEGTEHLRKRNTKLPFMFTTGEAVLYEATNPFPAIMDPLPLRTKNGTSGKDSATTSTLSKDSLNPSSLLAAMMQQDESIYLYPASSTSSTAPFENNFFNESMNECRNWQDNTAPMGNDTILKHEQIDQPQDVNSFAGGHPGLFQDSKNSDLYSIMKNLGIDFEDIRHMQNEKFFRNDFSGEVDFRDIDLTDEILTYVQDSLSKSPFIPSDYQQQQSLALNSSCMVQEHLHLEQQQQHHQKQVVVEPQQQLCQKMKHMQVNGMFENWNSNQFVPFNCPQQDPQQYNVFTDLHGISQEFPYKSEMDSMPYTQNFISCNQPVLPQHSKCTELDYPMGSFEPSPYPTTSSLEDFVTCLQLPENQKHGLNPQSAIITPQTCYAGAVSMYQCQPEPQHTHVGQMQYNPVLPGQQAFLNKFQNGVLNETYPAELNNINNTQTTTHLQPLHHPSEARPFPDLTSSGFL
Sequence of Peroxisome proliferator-activated receptor delta (Homo sapiens) (Q03181 whole entry, looked up): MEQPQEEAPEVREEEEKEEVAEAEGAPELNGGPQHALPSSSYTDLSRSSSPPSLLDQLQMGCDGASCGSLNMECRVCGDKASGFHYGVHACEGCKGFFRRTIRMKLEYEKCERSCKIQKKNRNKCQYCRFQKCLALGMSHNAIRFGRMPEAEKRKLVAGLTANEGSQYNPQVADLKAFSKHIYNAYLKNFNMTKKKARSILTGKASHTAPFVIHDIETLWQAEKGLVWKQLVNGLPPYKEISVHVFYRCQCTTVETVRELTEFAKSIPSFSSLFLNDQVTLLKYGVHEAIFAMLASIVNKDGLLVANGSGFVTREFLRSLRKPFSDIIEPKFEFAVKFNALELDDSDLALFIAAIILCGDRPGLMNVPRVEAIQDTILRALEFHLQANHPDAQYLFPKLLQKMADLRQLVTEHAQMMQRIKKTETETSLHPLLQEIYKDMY
Sequence of Bile acid receptor (Homo sapiens) (Q96RI1 whole entry, looked up): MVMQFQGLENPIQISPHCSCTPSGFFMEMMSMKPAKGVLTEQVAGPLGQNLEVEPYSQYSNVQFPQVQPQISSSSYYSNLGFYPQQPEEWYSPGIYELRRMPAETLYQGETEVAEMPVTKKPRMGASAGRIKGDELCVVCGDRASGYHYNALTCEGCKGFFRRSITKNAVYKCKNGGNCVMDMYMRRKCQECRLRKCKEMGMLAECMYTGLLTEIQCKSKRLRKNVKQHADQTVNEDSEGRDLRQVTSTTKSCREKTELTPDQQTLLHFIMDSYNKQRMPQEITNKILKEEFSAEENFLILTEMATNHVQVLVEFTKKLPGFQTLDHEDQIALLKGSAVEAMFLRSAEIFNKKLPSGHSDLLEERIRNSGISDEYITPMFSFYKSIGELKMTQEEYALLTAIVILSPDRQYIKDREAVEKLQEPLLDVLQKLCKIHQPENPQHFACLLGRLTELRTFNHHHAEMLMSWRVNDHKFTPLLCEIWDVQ
Sequence of Vitamin D3 receptor (Homo sapiens) (P11473 whole entry, looked up): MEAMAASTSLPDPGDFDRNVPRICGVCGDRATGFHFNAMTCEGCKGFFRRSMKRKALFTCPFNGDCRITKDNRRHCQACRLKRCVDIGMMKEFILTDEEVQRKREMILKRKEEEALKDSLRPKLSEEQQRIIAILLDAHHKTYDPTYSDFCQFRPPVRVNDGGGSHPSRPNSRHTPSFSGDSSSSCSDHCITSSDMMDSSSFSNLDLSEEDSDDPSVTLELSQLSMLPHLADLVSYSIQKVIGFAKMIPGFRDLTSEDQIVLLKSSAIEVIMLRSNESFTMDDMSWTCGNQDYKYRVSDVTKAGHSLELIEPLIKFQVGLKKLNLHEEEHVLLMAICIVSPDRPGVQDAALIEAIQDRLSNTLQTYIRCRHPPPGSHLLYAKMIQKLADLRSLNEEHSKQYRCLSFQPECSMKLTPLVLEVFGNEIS

Regarding `COc1ccc2cc(S(=O)(=O)N[C@H](CC(=O)N[C@H](Cc3ccc(CN4[C@H](C)CCC[C@@H]4C)cc3)C(=O)N(C)C(C)C)c3ccc4c(c3)OCO4)ccc2c1`, the Potency result in test [1], in test [4] and in test [11] was “inactive” in each case. Besides, the Potency in test [2] was 46.3 µM (active); in [3], 18.3 µM (active); in [6], 14.7 µM (active); in test [7], 29.2 µM (active); in test [8], 26.1 µM (active); in test [10], 52 µM (active). In addition, the Potency is 52 µM (active) in [12] and 20.7 µM (active) in test [13]. Besides, the compound was called inactive in [5] and in test [9].
Regarding `OC[C@H]1O[C@H](O[C@]2(CCl)O[C@H](CCl)[C@@H](O)[C@@H]2O)[C@H](O)[C@@H](O)[C@H]1Cl`, the Potency result in test [1], in [2], in test [14], in test [3], in test [4] and in [6] was “inactive” throughout. For the same compound, the Potency entry in test [15], in test [7], in test [8], in test [10], in test [11] and in test [16] was “inactive” throughout. Also, the Potency result in test [12] and in test [13] was “inactive” each time. The compound was classed as inactive in [5].
Take `CCCCCCCCCCCCCCCC[N+](C)(C)Cc1ccccc1`: the Potency result in test [1], in [17] and in test [11] was “inactive” each time. For the same compound, the Potency is 25.3 µM (active) and 17.7 µM (active) and 33.5 µM (active) in test [2]; 63.1 µM (active) and 49.4 µM (active) and 29.8 µM (active) in test [3]; 50.5 µM (active) and 44.4 µM (active) and 23.7 µM (active) in [4]; 31.9 µM (active) and 8.86 µM (active) and 18.8 µM (active) in test [6]; 22.6 µM (active) and 9.94 µM (active) and 13.3 µM (active) in test [7]; 63.6 µM (active) and 25 µM (active) and 16.8 µM (active) in test [10]. Moreover, the Potency in test [16] is 63.6 µM (active) and 49.8 µM (active); in [12] it was 31.9 µM (active) and 8.86 µM (active) and 26.6 µM (active); in test [13], 45 µM (active) and 17.7 µM (active) and 21.3 µM (active). For the same compound, the compound was classed as inactive in test [9].
On to `CN1CCc2cccc3c2[C@H]1Cc1ccc(O)c(O)c1-3`, for which the Potency entry is “inactive and 61.8 µM (active)” in test [18]; 6.49 µM (active) in test [19]; 44.1 µM (active) and 3.65 µM (active) in test [2]; 49.1 µM (active) and 5.74 µM (active) in test [3]; 49.5 µM (active) and 10.3 µM (active) and 21.1 µM (active) in test [6]; 49.5 µM (active) and 18.3 µM (active) in test [7]. For the same compound, the Potency in test [20] was 39.3 µM (active) and 18.3 µM (active); in [10] it was 44.1 µM (active) and inactive; in [12], 49.5 µM (active) and 16.3 µM (active) and 26.6 µM (active); in test [13] it was 49.5 µM (active) and 11.5 µM (active). The Potency result in [17], in test [4], in [15], in test [11] and in test [16] was “inactive” in each case. Moreover, in test [9], the outcome was inactive.
Take `CC(=O)CC(c1ccccc1)c1c(O)c2ccccc2oc1=O` (stereo not drawn): the Potency entry in [2], in test [14], in [3], in [4], in [6] and in test [7] was “inactive” throughout. Further, the Potency entry in test [8], in [10], in test [11], in test [16], in test [12] and in [13] was “inactive” each time.
For the compound `C=C(C)C(=O)OCC(C)O` (stereo not drawn), the Potency entry in [1], in [2], in test [14], in test [3], in test [4] and in test [6] was “inactive” throughout. In addition, the Potency result in test [15], in test [7], in test [10], in [11], in test [16] and in [12] was “inactive” each time. In test [13], the Potency result is “inactive”. Moreover, the call in test [5] was inactive.
